This note sets out measurements from PubChem BioAssay.

Assay [1] relates to Human papillomavirus type 1a protein E7 (residues 44-93). In words: HPV1a E7 fragment binders on microarrays, primary screen, biochemical, small-molecule microarray, residues 44-93, 635 nm fluorescence (AID 1108).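 Also: E7 fragment applied at 1 µg/mL in TBST for 1 h at 4 C; score combines spot fluorescence with its signal to noise ratio.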 As to conditions: small-molecule microarray binding, fluorescence 635 nm; higher = more signal.
Assay [2] is described as follows: modulators of HCV replicon luciferase signal, primary screen, HCV replication inhibitor project, Huh7 cells, luciferase reporter (AID 1109).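 Also: huh7 hepatoma cells harbouring a luciferase neomycin HCV replicon reporter; luciferase luminescence as measure of HCV replicon replication; test concentration not given here.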 To be noted: 48 h, higher = more signal.
Assay [3] concerns the target Left-right determination factor 2 (Homo sapiens) (UniProt O00292). In words: LEFTY2 binders on small-molecule microarrays, primary screen, biochemical, small-molecule microarray, 635 nm fluorescence scan (AID 1110). As to conditions: LEFTY2 binding, higher = more signal.
In assay [4] the target is Calmodulin-1 (Homo sapiens) (UniProt P0DP23). Description: CALM1 binders on microarrays, EGTA buffer, profiling panel, biochemical, small-molecule microarray, Cy5-labelled CALM1 (AID 1111).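 Also: labelled calmodulin applied in Tris saline Tween buffer holding calcium plus EGTA and DTT.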 As to conditions: Cy5-CALM1 binding fluorescence, higher = more signal.
For assay [5] the target is unchanged. In words: calcium-bound CALM1 binders on microarrays, profiling panel, artefact control for SMM control-protein annotation, biochemical, small-molecule microarray, Cy5-labelled CALM1, plus calcium (AID 1112).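 Also: score merges spot fluorescence with signal to noise from triplicate slides.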 As to conditions: Cy5-CALM1 binding fluorescence, higher = more signal.
Assay [6] is described as follows: small-molecule microarray binders of probe aWnt5a, primary screen, biochemical, biotinylated probe, 635/667 nm fluorescence (AID 1113).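 Also: score merges 667 nm fluorescence intensity with signal-to-noise per printed feature.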 To be noted: higher = more signal.
Assay [7] in a line: small-molecule microarray binders of probe aShh, primary screen, biochemical, biotinylated probe, 635/667 nm fluorescence (AID 1114).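 Also: probe is biotin-labelled aShh protein from a stem cell growth factor screen; measures binding of labelled protein to compounds printed on the slide; score merges feature fluorescence at 667 nm with signal-to-noise.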 As to conditions: higher = more signal.
Assay [8] in a line: small-molecule microarray binders of probe aNog, primary screen, biochemical, biotinylated probe, 635/667 nm fluorescence (AID 1115).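 Also: probe is biotinylated aNog protein used at 0.15 µg/mL for 1 h at 4 C; z-score combines 667 nm fluorescence of each spot with its signal to noise.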 As to conditions: higher = more signal.
For assay [9], the target named is Torsin-1A-interacting protein 1 (Homo sapiens) (UniProt Q5JTV8). In words: LAP1 binders from COS7 cell lysate, primary screen, small-molecule microarray, 635/667 nm fluorescence (AID 1116). As to conditions: COS7-hLAP1 lysate binding, 635 nm fluorescence, higher = more signal.
The target of assay [10] is Alpha-bungarotoxin (Bungarus multicinctus) (UniProt P60615). Description: alpha-bungarotoxin binders on microarray, profiling panel, artefact control for SMM control protein annotation, biochemical, small-molecule microarray, Alexa647 label, 635/667 nm fluorescence (AID 1117). As to conditions: alpha-BTX-A647 binding fluorescence, higher = more signal.
Sequence of Alpha-bungarotoxin (Bungarus multicinctus) (P60615 whole entry, looked up): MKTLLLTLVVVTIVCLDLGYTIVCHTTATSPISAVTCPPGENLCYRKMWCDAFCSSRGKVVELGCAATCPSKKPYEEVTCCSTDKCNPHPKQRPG

Sequence of Torsin-1A-interacting protein 1 (Homo sapiens) (Q5JTV8 whole entry, looked up): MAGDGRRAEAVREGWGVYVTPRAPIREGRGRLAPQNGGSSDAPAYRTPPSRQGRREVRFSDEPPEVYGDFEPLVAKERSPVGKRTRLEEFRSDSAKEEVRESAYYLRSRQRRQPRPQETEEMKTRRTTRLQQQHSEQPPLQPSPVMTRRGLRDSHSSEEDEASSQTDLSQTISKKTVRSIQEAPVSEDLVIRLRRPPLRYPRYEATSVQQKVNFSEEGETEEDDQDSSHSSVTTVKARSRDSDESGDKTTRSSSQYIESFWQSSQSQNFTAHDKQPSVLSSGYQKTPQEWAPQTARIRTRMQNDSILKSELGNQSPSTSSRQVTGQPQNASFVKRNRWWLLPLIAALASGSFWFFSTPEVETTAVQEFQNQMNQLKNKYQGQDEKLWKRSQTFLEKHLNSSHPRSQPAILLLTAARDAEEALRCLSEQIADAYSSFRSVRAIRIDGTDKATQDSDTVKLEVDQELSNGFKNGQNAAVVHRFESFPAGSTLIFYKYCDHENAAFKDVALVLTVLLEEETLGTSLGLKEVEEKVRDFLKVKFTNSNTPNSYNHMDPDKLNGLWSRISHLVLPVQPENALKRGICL
Sequence of Left-right determination factor 2 (Homo sapiens) (O00292 whole entry, looked up): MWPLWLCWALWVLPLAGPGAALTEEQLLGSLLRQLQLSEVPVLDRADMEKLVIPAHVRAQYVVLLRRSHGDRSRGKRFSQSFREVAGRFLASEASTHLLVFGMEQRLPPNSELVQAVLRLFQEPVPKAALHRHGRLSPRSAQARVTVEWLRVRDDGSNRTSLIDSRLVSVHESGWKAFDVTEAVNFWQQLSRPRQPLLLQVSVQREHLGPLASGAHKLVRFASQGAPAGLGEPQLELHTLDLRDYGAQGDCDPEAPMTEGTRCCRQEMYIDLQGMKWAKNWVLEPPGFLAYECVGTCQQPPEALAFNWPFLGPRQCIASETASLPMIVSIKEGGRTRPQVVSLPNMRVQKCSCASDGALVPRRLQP

As for `CCCCCCCCCCC(O)C1C=CC2C(=O)N(c3ccccc3)C(=O)C2N1Nc1ccc(C#N)cc1` (stereo not given), the composite z-score in assay [1] was 1.38; in assay [3], -0.157; in assay [4], 2.48; in assay [5], 1.19; in assay [6], 0.203; in assay [7] it was -0.164. The composite z-score was -0.889 in assay [8], 1.47 in assay [9] and 1.19 in assay [10]. Moreover, the z-score in [2] is -1.57.
On to `CCOC(=O)C[C@H]1[C@H](OC(=O)c2ccc(C(=O)c3ccccc3)cc2)[C@@H](NC(=O)CC(C)C)c2cc(OCCCO)ccc2N1C(=O)c1ccccc1`, for which the composite z-score in assay [1] is 1.3; in assay [3] it was 0.53; in assay [4], 0.735; in [5], -0.165; in assay [6], -0.0758; in assay [7] it was -0.167. Further, the values for the composite z-score in assay [8], in assay [9] and in assay [10] were -0.0927, 0.537 and 0.741, respectively. The z-score in assay [2] was -1.12.
Turning to `COc1cc(NN2C(C(O)c3ccco3)C=CC3C(=O)N(C)C(=O)C32)cc(OC)c1OC` (stereo not given), the composite z-score was 0.02 in assay [1]; 0.173 in [3]; 0.723 in [4]; -0.0913 in [5]; 0.107 in [6]; 0.394 in assay [7]. In addition, the composite z-score in [8] is 0.415; in [9] it was 0.447; in [10] it was 0.509. Moreover, the z-score in [2] was -0.0965.
With `C=CC[C@@H](OC(=O)Nc1ccc(OC)cc1)c1ccc(O)c(F)c1`, the composite z-score is 0.954 in assay [1]; -0.784 in [3]; -0.976 in assay [4]; -0.427 in assay [5]; -0.184 in [6]; 0.0141 in assay [7]. Besides, the composite z-score in [8] was -0.0602; in [9], 1.55; in [10] it was -0.418. Also, the z-score in assay [2] is -1.73.
Take `NC(=O)NCC#Cc1ccc2c(c1)[C@]1(C(=O)N2)[C@H](c2ccccc2OCCO)N2[C@H](c3ccccc3)[C@H](c3ccccc3)OC(=O)[C@H]2[C@@H]1C(=O)NC[C@H](O)c1ccccc1`: the composite z-score is 1.36 in [1]; -0.568 in [3]; -0.157 in [4]; 0.501 in assay [5]; -0.0981 in assay [6]; 0.0141 in assay [7]. The composite z-score was -0.213 in [8], 0.395 in assay [9] and 1.1 in assay [10]. Further, in assay [2], the z-score was -0.651.
Turning to `COC(=O)[C@@]1(Cc2ccc(OC)cc2)[C@H]2c3cc(C(=O)N(C)C)n(Cc4ccc(OC(F)(F)F)cc4)c3C[C@H]2CN1C(=O)c1ccccc1`, the composite z-score in assay [1] is 0.38; in assay [3], -0.0954; in [4] it was 0.417; in [5], 0.267; in assay [6] it was -0.0807; in [7] it was 0.337. Further, the composite z-score is 0.196 in assay [8], 1.58 in [9] and -0.114 in [10]. In assay [2], the z-score was -3.63.
As for `COC(=O)[C@@]1(Cc2ccccc2)[C@H]2c3cc(C(=O)N(C)C)n(Cc4ccc(C)o4)c3C[C@H]2CN1C(=O)c1ccccc1`, the composite z-score in [1] stood at 0.946; in assay [3], 0.0319; in assay [4], 1.69; in assay [5] it was 1.26; in [6], 0.69; in [7], 1.95. The composite z-score in assay [8] was 0.728; in assay [9] it was 1.29; in [10], 0.76. The z-score in assay [2] was -2.49.
As for `CCOC(=O)C[C@H]1[C@H](OC(=O)c2ccc(C(=O)c3ccccc3)cc2)[C@@H](NC(=O)c2ccc(-c3ccccc3)cc2)c2cc(OCCCO)ccc2N1C(=O)Cc1ccc(OC)cc1`, the composite z-score is 0.625 in assay [1]; 0.176 in assay [3]; 0.439 in [4]; -0.122 in assay [5]; -0.0236 in assay [6]; -0.214 in assay [7]. Besides, the results for the composite z-score in assay [8], in [9] and in [10] were -0.468, 0.759 and 0.355, respectively. In addition, the z-score in [2] was -0.751.
On to `CCCC=C(CCC)[C@@H](NS(=O)(=O)c1ccc(C(F)(F)F)cc1)c1ccccc1`, for which the composite z-score in assay [1] is 0.608; in assay [3], -0.318; in assay [4] it was 0.641; in assay [5] it was 0.951; in [6] it was 0.0853; in assay [7], -0.106. For the same compound, the values for the composite z-score in assay [8], in [9] and in [10] were 0.711, -0.127 and 0.261, respectively. For the same compound, the z-score in [2] was -0.0015.
On to `[N-]=[N+]=Nc1ccccc1[C@@H]1OC(c2ccc(OCCCO)cc2)=N[C@]1(Cc1ccccc1)C(=O)O`, for which the composite z-score in assay [1] is 1.4; in assay [3] it was -0.529; in [4] it was 1.57; in assay [5] it was 0.886; in assay [6], 0.0391; in assay [7], 0.0659. Besides, the composite z-score was determined as 0.135 in assay [8], 1.35 in assay [9] and 1.7 in assay [10]. In assay [2], this compound had a z-score of 0.848.
With `Cc1ccc(NN2C(C(O)c3c(F)cccc3Cl)C=CC3C(=O)N(C4CCCCC4)C(=O)C32)cc1` (stereo not given), the composite z-score in assay [1] was 0.51; in assay [3], -0.348; in assay [4], 1.96; in assay [5], 1.14; in assay [6] it was -0.0179; in assay [7], 0.261. The composite z-score in assay [8] turned out to be 1.22; in [9], 0.983; in [10] it was 1.93. Further, in assay [2], the z-score is -1.26.
As for `CCCCNC(=O)c1ccc(C#CC(C)(C)C)c(OC(C)=O)c1`, the composite z-score in assay [1] is 0.845; in [3], 0.806; in [4] it was 0.0614; in assay [5] it was -0.526; in assay [6], -0.159; in assay [7], -0.117. The composite z-score was -0.256 in assay [8], 0.5 in assay [9] and 0.608 in assay [10]. Moreover, the z-score in assay [2] is -0.196.
On to `Cc1ccc(F)cc1S(=O)(=O)N[C@@H]1CCN(Cc2ccc(Br)cc2)C1`, for which the composite z-score in assay [1] is -1.51; in assay [3], 0.681; in assay [4] it was -1.03; in assay [5], -0.806; in assay [6], -0.126; in assay [7] it was -0.214. Further, the composite z-score in [8] is -0.252; in assay [9], 0.418; in [10], 0.322. For the same compound, the z-score in assay [2] was -1.5.
Consider `CCCCC(CC)C(O)C1C=CC2C(=O)N(C)C(=O)C2N1Nc1ccccc1` (stereo not given), for which the composite z-score was 1.4 in assay [1]; -0.303 in [3]; 1.29 in [4]; 0.583 in assay [5]; -0.0721 in assay [6]; 0.0181 in assay [7]. Besides, the composite z-score in [8] came to 0.558; in assay [9], 0.466; in assay [10], 1.34. Further, the z-score in [2] is -0.813.
Regarding `C=CCN1C(=O)[C@]2(CCS(=O)(=O)c3ccccc3)N=C(c3ccc(OCCCO)cc3)O[C@@H]2c2ccccc21`, the composite z-score is 1.29 in [1]; 0.59 in assay [3]; 2.17 in [4]; -0.493 in assay [5]; -0.0268 in assay [6]; 0.365 in assay [7]. The results for the composite z-score in assay [8], in assay [9] and in [10] were 0.033, 1.68 and 1.2, respectively. Further, the z-score in assay [2] was -2.68.
For the compound `CC(C)(C)OC(=O)COc1cccc(C(=O)CCN2CCOCC2)c1`, the composite z-score was 0.219 in [1]; 0.0527 in assay [3]; -0.501 in assay [4]; -0.841 in assay [5]; -0.192 in assay [6]; -0.193 in assay [7]. Moreover, the composite z-score was -0.419 in assay [8], -0.0786 in [9] and -0.204 in assay [10]. Also, the z-score in assay [2] is -1.7.
`C=CCC(OC(C)=O)[C@@H]1[C@@H](N(Cc2cccc3ccccc23)C(=O)Cc2ccc(F)cc2)c2cc(OCCCO)ccc2N1C(=O)c1ccc2ccccc2c1` (stereo not given in full): the composite z-score is 0.408 in assay [1]; 0.171 in assay [3]; -0.0876 in [4]; 0.441 in assay [5]; -0.124 in assay [6]; -0.0626 in assay [7]. In addition, the results for the composite z-score in assay [8], in assay [9] and in assay [10] were -0.17, -0.0393 and 0.0927, respectively. Further, the z-score in assay [2] was -0.204.
